Some test systems named below: SR leukemia; RPMI-8226 leukemia; OVCAR-8 ovarian; OVCAR-5 ovarian; OVCAR-4 ovarian; SK-OV-3 ovarian; IGROV1 ovarian; OVCAR-3 ovarian; HS 578T breast; NCI/ADR-RES ovarian.
Common to all, as to experiment: NCI-60 one-dose screen, 48 h (100 = growth as untreated, 0 = no growth, -100 = all killed)
Details in all cases: 10 µM unless noted

Compounds without any hit were thinned out: in the full panel of roughly 83,000, 20% have a hit.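 Testing used 96-well plates and a 48-hour single-concentration exposure. Example: -40 means 40% of the starting cells died.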 A number with no mark means an inactive call. The source made the active and inactive calls. Rule for the calls: active = growth percent below 10; inactive = the rest.

In the case of `OC(c1ccc(F)c(C(F)(F)F)c1)c1cnccc1NC1CCCCC1` (stereo not given), the growth in the assay on SR leukemia was 16.6%; in the assay on RPMI-8226 leukemia, 16.9%; in the assay on OVCAR-8 ovarian, 81.8%; in the assay with OVCAR-5 ovarian it was 85.3%; in the assay with OVCAR-4 ovarian, 64.8%; in the assay on SK-OV-3 ovarian it was 103%. For the same molecule, the growth in the assay on IGROV1 ovarian was 70%; with OVCAR-3 ovarian it was 72.3%; in the assay on HS 578T breast it was 77.3%; with NCI/ADR-RES ovarian, 74.7%.
As to `Cc1ccc(C(=O)/C(=C\c2ccc([N+](=O)[O-])cc2)S(=O)Cc2ccc(Cl)cc2)cc1` (stereo not given), the growth with SR leukemia was 6.07% (active); in the assay on RPMI-8226 leukemia it was -28.1% (active); with OVCAR-8 ovarian, 25.6%; in the assay with OVCAR-5 ovarian it was 45.8%; with OVCAR-4 ovarian it was 58.9%; in the assay with SK-OV-3 ovarian it was 106%. For the same molecule, the growth in the assay with IGROV1 ovarian was 1.23% (active); with OVCAR-3 ovarian, 22.4%; in the assay on HS 578T breast, 36.9%; in the assay on NCI/ADR-RES ovarian, 30.5%.
For the molecule `CCSCC1CC(O)(c2ccccc2)CC(c2ccc(F)cc2)O1` (stereo not given), the growth in the assay on SR leukemia was -22% (active); in the assay on RPMI-8226 leukemia it was 8.79% (active); in the assay on OVCAR-8 ovarian, 21.3%; in the assay with OVCAR-5 ovarian, 86.6%; in the assay with OVCAR-4 ovarian, 24.5%; in the assay on SK-OV-3 ovarian, 25.9%. For the same molecule, the growth in the assay on IGROV1 ovarian was 48.5%; with OVCAR-3 ovarian, -13% (active); in the assay on HS 578T breast, -14.8% (active); in the assay on NCI/ADR-RES ovarian it was 24.6%.
With `C=C1C(=O)O[C@H]2[C@H]1CC/C(COC(=O)NCc1c[nH]c3ccc(Cl)cc13)=C\CC[C@@]1(C)O[C@@H]21`, the growth is 7.4% (active) with SR leukemia; -35.5% (active) in the assay on RPMI-8226 leukemia; -59.2% (active) in the assay on OVCAR-8 ovarian; -27.7% (active) with OVCAR-5 ovarian; -54.7% (active) in the assay on OVCAR-4 ovarian; 90.5% in the assay on SK-OV-3 ovarian. Besides, the growth in the assay on IGROV1 ovarian is -65.8% (active); with OVCAR-3 ovarian it was -87.2% (active); in the assay with HS 578T breast, 25.3%; with NCI/ADR-RES ovarian, 48.1%.
Take `Cc1ccc(NC(=O)Cc2ccc(/C=C/C(=O)c3ncc[nH]3)cc2)cc1`: the growth with SR leukemia was 7.24% (active); with RPMI-8226 leukemia, -11.4% (active); with OVCAR-8 ovarian, 8.42% (active); with OVCAR-5 ovarian it was 64.2%; with OVCAR-4 ovarian, 58%; in the assay with SK-OV-3 ovarian it was 84.4%. Also, the growth was 57.6% with IGROV1 ovarian, 15.3% in the assay with OVCAR-3 ovarian, 42.9% in the assay on HS 578T breast and 38.3% in the assay on NCI/ADR-RES ovarian.
For the molecule `C/C=C(\C)C(=O)NC1=CC[C@@]2(C)C(=CCC3C2CC[C@@]2(C)C3CC[C@@H]2C(C)N(C)C)C1=O` (stereo not given in full), the growth was 27.7% in the assay with SR leukemia; 3.85% (active) in the assay on RPMI-8226 leukemia; 65.9% in the assay with OVCAR-8 ovarian; 85.8% in the assay on OVCAR-5 ovarian; 1.84% (active) in the assay with OVCAR-4 ovarian; 114% with SK-OV-3 ovarian. In addition, the growth was 40.4% in the assay on IGROV1 ovarian, 29.3% in the assay with OVCAR-3 ovarian, 56.8% with HS 578T breast and 55.7% in the assay on NCI/ADR-RES ovarian.
As for `Cc1ccc(C(=O)/C(=C\c2ccc([N+](=O)[O-])cc2)S(=O)Cc2ccc(F)cc2)cc1` (stereo not given), the growth in the assay with SR leukemia was 7.86% (active); with RPMI-8226 leukemia, -21.3% (active); in the assay with OVCAR-8 ovarian, 12.5%; in the assay with OVCAR-5 ovarian it was 37.3%; with OVCAR-4 ovarian it was 30.6%; in the assay with SK-OV-3 ovarian it was 102%. Further, the growth in the assay on IGROV1 ovarian is -16.8% (active); in the assay with OVCAR-3 ovarian it was 9.09% (active); in the assay on HS 578T breast, 21.9%; in the assay on NCI/ADR-RES ovarian, 26.8%.
For `CC(=O)CCC(=O)OCc1cc(=O)c(O)co1`, the growth in the assay on SR leukemia was 86.4%; in the assay with RPMI-8226 leukemia it was 107%; in the assay with OVCAR-8 ovarian it was 108%; with OVCAR-5 ovarian, 93.5%; in the assay on OVCAR-4 ovarian it was 112%; in the assay with SK-OV-3 ovarian, 128%. Besides, the growth in the assay on IGROV1 ovarian is 98.6%; in the assay with OVCAR-3 ovarian, 106%; in the assay with HS 578T breast, 103%; with NCI/ADR-RES ovarian, 98.3%.
On to `O=C(Cc1ccccc1)NNc1nc(Cl)nc(N2CCN(C(c3ccccc3)c3ccccc3)CC2)n1`, for which the growth in the assay with SR leukemia is 10.7%; with RPMI-8226 leukemia, 101%; with OVCAR-8 ovarian, 91.8%; in the assay with OVCAR-5 ovarian, 94.8%; in the assay with OVCAR-4 ovarian, 106%; in the assay on SK-OV-3 ovarian, 105%. Further, the growth in the assay with IGROV1 ovarian is 64.5%; in the assay with OVCAR-3 ovarian it was 101%; in the assay on HS 578T breast it was 98.9%; in the assay on NCI/ADR-RES ovarian it was 102%.
Take `COc1cccc(-c2nc3occn3c2-c2ccnc(NCCNS(=O)(=O)c3ccc(C(F)(F)F)cc3)n2)c1`: the growth was 96.6% with SR leukemia; 69.2% in the assay on RPMI-8226 leukemia; 90.8% with OVCAR-8 ovarian; 116% with OVCAR-5 ovarian; 83.7% in the assay with OVCAR-4 ovarian; 103% in the assay with SK-OV-3 ovarian. Moreover, the growth was 80.6% in the assay on IGROV1 ovarian, 96.7% in the assay on OVCAR-3 ovarian, -23.5% (active) in the assay on HS 578T breast and 99.4% in the assay on NCI/ADR-RES ovarian.
Take `NC1=NN=C(N)C1=Cc1cc2ccccc2n2nnnc12`: the growth in the assay with SR leukemia is 94.4%; in the assay with RPMI-8226 leukemia it was 105%; with OVCAR-8 ovarian it was 98.1%; in the assay on OVCAR-5 ovarian, 108%; with OVCAR-4 ovarian, 105%; with SK-OV-3 ovarian it was 91.7%. Further, the growth was 103% in the assay with IGROV1 ovarian, 105% with OVCAR-3 ovarian, 94.7% with HS 578T breast and 105% in the assay with NCI/ADR-RES ovarian.
Consider `Nc1c(S(=O)(=O)O)cc2c3c(cccc13)C(=O)OC2=O`, for which the growth in the assay on SR leukemia is 114%; in the assay on RPMI-8226 leukemia, 106%; with OVCAR-8 ovarian, 97.6%; in the assay with OVCAR-5 ovarian it was 118%; with OVCAR-4 ovarian it was 94%; in the assay on SK-OV-3 ovarian, 110%. Further, the growth was 63.7% in the assay with IGROV1 ovarian, 95% with OVCAR-3 ovarian, 99.2% in the assay with HS 578T breast and 93.8% in the assay on NCI/ADR-RES ovarian.
`Cc1ccc(-c2csc(NC(=O)CSc3nc(-c4ccccc4)cc(=O)[nH]3)n2)cc1`: the growth with SR leukemia is 101%; with RPMI-8226 leukemia, 78.3%; with OVCAR-8 ovarian, 94.2%; in the assay with OVCAR-5 ovarian, 95.8%; in the assay on OVCAR-4 ovarian, 105%; in the assay with SK-OV-3 ovarian it was 92.4%. Besides, the growth in the assay on IGROV1 ovarian was 77.2%; in the assay on OVCAR-3 ovarian, 101%; in the assay on HS 578T breast it was 90.6%; in the assay with NCI/ADR-RES ovarian it was 93.4%.

These data come from PubChem BioAssay (NCI).
